The text below walks through data of PubChem BioAssay AID598 (SRMLSC, 2007).

About 5,100 (6%) of roughly 85,000 compounds were called active.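 The calls were made as follows: active = viability at or below 40%; inactive = viability above 40%.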 Shown is part of a subset that was picked to be rich in actives.

This experiment in a line: proliferation blockers of H69AR lung cancer cells, primary screen, cell-based, human, 86K library (AID 598).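 Also: multidrug resistant small cell line overexpressing MRP-1 efflux transporter; 100% = mean luminescence of untreated control wells.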 The settings on record: H69AR lung tumor viability, ATP luminescence, 72 h; at 10 µM; active compounds read low.
As usually defined, the viability is a read-out of living cells in per cent, often relative to untreated cells. For `Cc1ccc(CNC(=O)COc2ccc(S(=O)(=O)NC(C)C)cc2)cc1`, the viability was 98.1% (inactive).

For the compound `C/C(=C\C(=O)c1cccnc1)Nc1ccc(C)c(C)c1`, the viability was 93.1% (inactive). Turning to `CC(C)(C)n1nnnc1C(c1ccc(F)cc1)N1CCN(Cc2ccc3c(c2)OCO3)CC1` (configuration not stated), the viability was 81.2% (inactive).

Regarding `Cn1cc(S(=O)(=O)N2CCN(c3ccc(F)cc3)CC2)c(=O)n(C)c1=O`, the viability was 91.4% (inactive). For `Cc1noc(COc2ccccc2OCc2onc(C)c2Cl)c1Cl` the value was 93.3% (inactive). For `Cc1cccc(Cn2c(N3CCN(c4ccccc4)CC3)nc3c2c(=O)n(C)c(=O)n3C)c1`, the viability is 72.4% (inactive). For the compound `COC(=O)C1C(=O)NCC1c1ccc(C)cc1` (configuration not stated), the viability is 82.2% (inactive). For `Cc1cccc(CCNS(=O)(=O)c2ccc(S(=O)(=O)NC3CCCC3)cc2)c1` the value was 78% (inactive); for `Cc1cc(=O)oc2cc(OCC3CC(c4ccccc4Cl)=NO3)ccc12` (configuration not stated), 27.1% (active); for `COC(=O)c1cc2nc(-c3ccccc3)cc(C(F)(F)F)n2n1`, 90.6% (inactive). To `CCOC(=O)c1c(C)oc2ccc(OCC(=O)N(CC)CC)cc12` belongs 38.9% (active); to `CC1CCN(C(=O)CN(c2ccc(Oc3ccccc3)cc2)S(C)(=O)=O)CC1`, 85% (inactive). For `Cc1cccc(NC(=O)CN2C(=O)CNC2=O)c1` the value was 91.7% (inactive).

Take `O=C(Nc1ccc(Cl)cc1)c1cc2nc(C3CC3)cc(C(F)(F)F)n2n1`: the viability was 79.5% (inactive). To `CCCC(C)C(=O)Nc1ccc(NC(C)=O)cc1` (configuration not stated) belongs 103% (inactive). To `COc1ccc(C(=O)NN(C)c2nc(-c3ccccc3)cc(C)c2S(C)(=O)=O)cc1` belongs 85% (inactive); to `Cc1noc(C)c1CSCC(=O)Nc1nc2ccc(Oc3ccccc3)cc2s1`, 76.8% (inactive); to `Cn1c(-c2sc3cc(C(F)(F)F)cnc3c2-c2ccccc2)n[nH]c1=S`, 92.5% (inactive). For `COc1ccc(CSc2nc(N3CCOCC3)c3c(c2C#N)CC(C)(C)OC3)cc1` the value was 92.7% (inactive); for `N#CC1=C(N)Oc2c(sc3ccccc23)C1c1ccco1` (configuration not stated), 14.4% (active); for `Cn1nc(-c2ccccc2)c(-c2nc(-c3ccc(Cl)cc3)no2)c1Cl`, 34.3% (active). As for `CC(=O)c1cccc(NC(=O)Nc2ccc(C)cc2)c1`, the viability was 95.3% (inactive). For `CCc1c(-c2ccccc2)nc(N)c(C#N)c1-c1cccs1` the value was 36% (active). For the compound `Cn1c(C(=O)NCCN2CCc3ccccc3C2)cc2c(=O)[nH]c3ccccc3c21`, the viability was 61.7% (inactive). To `COc1ccc(C2C(C(C)=O)=C(O)C(=O)N2c2nccs2)cc1` (configuration not stated) belongs 106% (inactive); to `Cc1nc(NC(=O)CN(C)S(=O)(=O)c2ccc(Cl)cc2)sc1C`, 61.4% (inactive); to `CC(Sc1nc2ccccc2c(=O)n1Cc1ccco1)C(=O)c1ccccc1` (configuration not stated), 77.2% (inactive).

In the case of `CC(=O)Nc1ccc(NC(=O)c2sc3nc4c(c(-c5ccc(C)cc5)c3c2N)CCC4)cc1`, the viability is 30.2% (active). To `Cc1ccc(S(=O)(=O)N2CCC(C(=O)NCC3CCCO3)CC2)cc1` (configuration not stated) belongs 105% (inactive); to `Cc1cc(C)c2c(n1)nn1c(-n3ccnc3)cc(C)nc21`, 74.5% (inactive). In the case of `O=C(COc1ccccc1)Nc1nonc1NC(=O)COc1ccccc1`, the viability is 93.3% (inactive). For `O=C(CN1C(=O)CC(c2ccccc2)=Nc2ccccc21)NC1CCCCC1` the value was 77.6% (inactive). For `COc1ccc(NC(=O)c2ccc(OC)cc2)cc1` the value was 105% (inactive). As to `CCN(CC)Cc1cc(C(C)=O)ccc1O`, the viability was 98.5% (inactive). With `COc1ccc(C(C#N)Nc2ccc(C)cc2)cc1` (configuration not stated), the viability is 89.5% (inactive). For `CS(=O)(=O)Nc1ccc(C(=O)N2CCCC2)cc1` the value was 89.1% (inactive). To `CC(C)CNC(=O)CC(c1ccccc1)c1c(O)ccc2ccccc12` (configuration not stated) belongs 92.8% (inactive); to `CCOC(=O)C1CSC(CC(=O)Nc2ccc(OCC)cc2)C(=O)N1` (configuration not stated), 86.6% (inactive). For `O=C(Cn1cnc2ccccc2c1=O)NCC1COc2ccccc2O1` (configuration not stated) the value was 104% (inactive). `COc1cc(S(=O)(=O)N(Cc2cccs2)C2CC2)ccc1-n1cnnn1`: the viability is 68% (inactive).

Consider `CCC(=O)NCCc1nc2ccccc2n1CC`, for which the viability is 95.2% (inactive). To `CCOc1ccccc1Oc1cn[nH]c1-c1ccc(OC)cc1O` belongs 16.2% (active); to `CN(C)c1nc(N)nc(CSc2ccccn2)n1`, 91% (inactive); to `COC(CNC(=O)Cn1ncc2ccsc2c1=O)OC`, 101% (inactive). To `Cc1ccc(-c2noc(CSc3nnc(-c4cccs4)n3C)n2)cc1` belongs 98.8% (inactive); to `Cc1cc(NC(=O)Cn2nc(C(F)(F)F)c3c2CCCC3)no1`, 35.8% (active); to `FC(F)(F)c1cnc(Oc2ccccc2-c2nnc(-c3ccc(Cl)cc3)o2)c(Cl)c1`, 92.2% (inactive). To `CCn1c(SCC(=O)Nc2nc3ccc(OC)cc3s2)nnc1-c1ccoc1C` belongs 58.8% (inactive). Take `c1ccc(Nc2nc(N3CCOCC3)c3ccccc3n2)cc1`: the viability is 95.8% (inactive).

Take `C=CCn1c(N)c(C(=O)OCC(C)C)c2nc3ccccc3nc21`: the viability is 93.2% (inactive).

Regarding `CC(=O)Nc1ccc(OCC(O)CN2CCN(c3ccccc3Cl)CC2)cc1` (configuration not stated), the viability is 100% (inactive). To `CCCC(NS(=O)(=O)c1ccc(OC)cc1)C(=O)O` (configuration not stated) belongs 104% (inactive).

Take `O=c1c2ccccc2nc(CSc2nnnn2-c2ccccc2)n1-c1ccccc1`: the viability is 15.1% (active). As for `CCNS(=O)(=O)c1ccc(NC(=O)Nc2cccc(C(F)(F)F)c2)cc1`, the viability was 9.94% (active). For the compound `COc1ccc(CNc2ccc3c(c2)CCC3)cc1OC`, the viability is 104% (inactive).

Regarding `CCn1nnnc1SCC(=O)c1ccc(C)cc1C`, the viability was 101% (inactive). In the case of `CCOC(=O)C1CCN(C(=O)Nc2ccc(Cl)cc2)CC1`, the viability is 101% (inactive). To `CCC1(C)Cc2c(sc3nc4n(c(=O)c23)CCCS4)CO1` (configuration not stated) belongs 93.3% (inactive); to `CCOc1nc(-c2ccc(OC)cc2)ccc1-c1noc(-c2cc(OC)c(OC)c(OC)c2)n1`, 13.9% (active). To `NC(=O)C1(N2CCCCC2)CCN(C2CC(=O)N(Cc3ccc(N4CCCC4=O)cc3)C2=O)CC1` (configuration not stated) belongs 100% (inactive). For `CSc1nc(N)c(C#N)c(-c2ccccc2Cl)c1C#N` the value was 21.8% (active). Consider `CCOCCOCCC(C(=O)O)P(=O)(c1ccccc1)c1ccccc1` (configuration not stated), for which the viability was 103% (inactive). To `CCCc1[nH]nc2c1C(c1ccc(OC(=O)c3ccco3)cc1)C(C#N)=C(N)O2` (configuration not stated) belongs 97.7% (inactive); to `Cc1coc2c(O)cc3c(c12)OC1(N2CCCCC2)C(=O)NCCCC31` (configuration not stated), 1.27% (active). To `N#CCSc1nc2ccccc2c(=O)n1-c1ccccc1` belongs 77% (inactive); to `COc1ccc(-n2c(SCC(=O)Nc3sc4c(c3C#N)CCCC4)nnc2-c2ccc(O)cc2)cc1`, 11.8% (active). For `COc1cc(CC(=O)NCc2cccs2)cc(OC)c1OC` the value was 106% (inactive); for `COc1ccc(S(=O)(=O)Nc2ccc(F)cc2)c(C)c1C`, 101% (inactive).

As for `O=C(c1ccc2c(c1)OCO2)N1CCOCC1`, the viability is 96.2% (inactive).

`CCC(=O)Nc1ccc2c(c1)nc(CCN1CCN(C)CC1)n2C`: the viability is 74.1% (inactive). Turning to `Cn1c(Cc2cccc3ccccc23)nnc1SCC(=O)N1CCN(c2cccc(Cl)c2)CC1`, the viability was 38.5% (active). For `CC(C)NC(=O)CSc1nnc(COc2ccccc2Cl)o1` the value was 106% (inactive); for `O=c1onc(-c2cccs2)n1Cc1ccccc1`, 95.9% (inactive). To `CCCc1nc2scc(-c3ccc(C)cc3)c2c(=O)n1N` belongs 46.1% (inactive); to `CCOC(=O)C1CCN(C(=O)COc2cc(C)c(Br)c(C)c2)CC1`, 35.3% (active). Turning to `CCN(CC)C(=O)CSc1nc2ccccc2o1`, the viability is 91.7% (inactive).

`O=C(O)[C@@H]1CCCN1c1ncnc2sc3c(c12)CCC3`: the viability was 86.5% (inactive). To `CCCOC(=O)c1[nH]c2c(c1C)C(=O)CC(c1cccs1)C2` (configuration not stated) belongs 34.2% (active). For the compound `O=C(/C=C/NNC(=O)c1cccc(Br)c1)c1ccccc1`, the viability is 61.5% (inactive).

With `COCc1[nH][nH]c(=O)c1C=Nc1ccc(F)cc1F`, the viability was 96.8% (inactive). To `CC1Cc2ccccc2N1C(=O)CSc1nc2ccccc2o1` (configuration not stated) belongs 74.2% (inactive); to `Cc1c(CCO)c(=O)n(-c2ccccc2)n1S(=O)(=O)c1ccc(F)cc1`, 75.6% (inactive); to `CCOC(=O)c1cnc(SCC(=O)Nc2ccccc2C(=O)OC)nc1N`, 87.2% (inactive). For `COC(=O)c1ccc(/C=N\n2c(C)nnc2C)cc1` the value was 99.6% (inactive); for `COc1ccccc1NC(=O)/C=C/C(N)=O`, 2.11% (active). To `Cc1ccc(Cn2c(C)nc3c(c2=O)c2nc4ccccc4nc2n3Cc2ccco2)cc1` belongs 83.3% (inactive); to `CCCNC(=S)N1CCC(NC(=O)C23CC4CC(CC(C4)C2)C3)CC1`, 101% (inactive). With `COc1ccc(OC)c(Nc2nc(-c3ccc(O)c(O)c3)cs2)c1`, the viability is 30.8% (active). As to `CCCOn1c(-n2nc(C)cc2C)nc2ccccc2c1=O`, the viability was 93.8% (inactive). For `COc1cc(C)c(C(C)C)cc1S(=O)(=O)n1ccnc1` the value was 101% (inactive); for `CCOc1cc(C(=O)Nc2c(C)ccc3nsnc23)cc(OCC)c1OCC`, 78.3% (inactive). On to `O=C1CCCc2nn(-c3ccccc3)nc21`, for which the viability was 87.6% (inactive). For `COCCCn1c2nc3ccccc3nc2c2c(=O)n(Cc3ccc(Cl)cc3)c(C)nc21` the value was 64.8% (inactive). For `CCOC(=O)c1nnn(-c2nonc2-n2cccc2)c1CN1CCC(C(=O)OCC)CC1` the value was 70.5% (inactive); for `C/C=C/C(=O)Nc1nnc(C(C)C)s1`, 96.5% (inactive). For `Cc1ccc(OCC(=O)N2CCN(C(=O)c3cccnc3)CC2)cc1` the value was 86.2% (inactive); for `Clc1ccc(C2CC(c3cccs3)n3ncnc3N2)cc1Cl` (configuration not stated), 35.8% (active).
